Data published in PubChem BioAssay AID1851 (National Center for Advancing Translational Sciences (NCATS), 2009).
Among all 16,000 compounds or so, about 2,600 (16%) were called active. About 20% were inconclusive and are not listed. Not all results are given here. Unmarked numbers belong to inactive results. The call rests on the fitted dose curve; in most records, active means well fitted curve in the direction sought with a large enough effect; inconclusive means small, poorly fitted or top-dose-only effect, or effect the other way; inactive means no such curve, though single readings can be large or run the other way.

molecular target: Cytochrome P450 2D6 (Homo sapiens) (UniProt P10635); assay: Cytochrome panel assay with activity outcomes; conditions: recombinant CYP, pro-luciferin dealkylation, luminescence, p450-cyp2d6; series mostly up to 57.1 µM; activity, negative = inhibition: at the top concentration
Sequence (P10635 whole entry, looked up): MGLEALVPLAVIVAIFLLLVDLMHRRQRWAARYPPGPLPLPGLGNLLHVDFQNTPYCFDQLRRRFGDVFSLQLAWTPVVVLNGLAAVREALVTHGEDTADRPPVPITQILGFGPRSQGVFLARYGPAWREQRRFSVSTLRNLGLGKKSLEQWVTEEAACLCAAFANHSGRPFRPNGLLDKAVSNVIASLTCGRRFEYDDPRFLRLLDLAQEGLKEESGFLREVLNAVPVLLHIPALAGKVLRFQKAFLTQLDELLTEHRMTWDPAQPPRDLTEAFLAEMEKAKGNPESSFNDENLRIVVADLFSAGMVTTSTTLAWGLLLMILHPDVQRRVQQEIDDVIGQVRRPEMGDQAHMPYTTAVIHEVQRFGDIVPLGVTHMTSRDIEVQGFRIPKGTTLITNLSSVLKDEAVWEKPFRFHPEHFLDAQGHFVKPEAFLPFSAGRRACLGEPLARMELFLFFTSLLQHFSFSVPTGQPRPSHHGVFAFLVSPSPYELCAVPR
On the % scale 0 is the no-effect control and ±100 the full control effect.

Row | SMILES | activity, negative = inhibition | AC50
1 | O=C(COc1ccc(Cl)cc1)Nc1ccc(N2CCN(C(=O)c3ccco3)CC2)cc1 | -1.91% | –
2 | C=CCNC(=O)c1ccc2nc(-c3ccccc3)c(-c3ccccc3)nc2c1 | -22.7% | –
3 | O=c1cnc2cnc(Nc3ccccc3)nc2n1C[C@H]1CCCO1 | -9.42% | –
4 | Cc1[nH]c2ccccc2c1-c1cc(-c2cc(-c3c(C)[nH]c4ccccc34)on2)no1 | 5.28% [at 11.4 µM] | –
5 | OC1CC2CC[C@H](C1)N2CCCN1c2ccccc2Sc2ccc(Cl)cc21 (stereo partly drawn) | – | 0.0631 µM (active)
6 | CC(C)CCNC(=S)NC1CCCC1 | -17.1% | –
7 | Cc1cc(=O)oc(C)c1C(=O)N1CCCCC1 | 15.6% | –
8 | N[C@@H](CSS(=O)(=O)O)C(=O)O | -1.36% | –
9 | CC(=O)OC[C@@H]1O[C@H](CCO/N=C(\C)CCN2CCCc3nc(C)c(C)cc32)C=C[C@@H]1OC(C)=O | -15.6% [at 11.4 µM] | –
10 | Cc1nn(Cc2ccc(Cl)cc2)c(C)c1NC(=O)Cn1nc([N+](=O)[O-])c(Cl)c1C | 2.61% | –
11 | C=C(CC1([C@@H](NP(=O)(c2ccccc2)c2ccccc2)[C@H]2C[C@@H]2CCN(C(=O)OCC)S(=O)(=O)c2ccc(C)cc2)CC1)c1ccccc1 | -3.76% | –
12 | COc1ncc2ncc(=O)n(C)c2n1 | -2.66% | –
13 | CCOc1cc(NC(=S)Nc2cccc(C)c2)c(OCC)cc1NC(=O)CC(C)C | -15.7% | –
14 | CCN(CCCNC(=O)C1CCN(S(=O)(=O)CC)CC1)c1cccc(C)c1 | – | 25.1 µM (active)
15 | CCSc1ncc(/C=N/Nc2ccc(F)cc2)n1C | – | 0.631 µM (active)
16 | CC(C)C[C@H](NC(=O)N1CCCCCC1)C(=O)N[C@H](Cc1cn(C)c2ccccc12)C(=O)N[C@H](Cc1ccccn1)C(=O)O | -13.8% | –
17 | CC[C@H]1C2=C3C(CC[C@H]4C(OCc5ccc(F)cc5C(F)(F)F)OC[C@](C)([C@@H]34)N(C(=O)OC(C)(C)C)C2)C(COC)C1COC (stereo partly drawn) | 2.49% | –
18 | Cc1cccc(NC2=NC(=S)N(c3ccc(C(=O)O)cc3)C23CCCCC3)c1 | 33.6% | –
19 | COCCn1c(=O)c(-c2ccc(F)cc2)nc2cnc(Oc3ccccc3)nc21 | -2.23% | –
20 | CCn1c(-c2ccc3ncccc3c2)n[nH]c1=S | -1.86% | –
21 | CS(=O)(=O)N1CCC[C@@]2(CCN(c3ccccc3)C2)C1 | -6.59% | –
22 | Fc1ccc(CN(C2=NCCN2)c2c(Cl)cccc2Cl)cc1 | – | 1.26 µM (active)
23 | COc1ccc(/C=C/C(=O)Nc2nc(C)cc(C)n2)cc1OC | 7.99% | –
24 | Fc1ccc(CSc2nnc(-c3cc4c(s3)-c3ccccc3CC4)o2)cc1 | -7.85% | –
25 | CCSc1ccc2c(c1)N(CCCN1CCN(C)CC1)c1ccccc1S2 | – | 2.51 µM (active)
26 | Cc1nc2ccccc2nc1-c1ccc(N=[N+]([O-])c2ccc(-c3nc4ccccc4nc3C)cc2)cc1 | -15.4% [at 11.4 µM] | –
27 | Cc1ccc(C(=O)C(OC(=O)CCC(=O)Nc2cccc(C)c2)c2ccccc2)cc1 (stereo not drawn) | – | 28.2 µM (active)
28 | CCc1c(C)sc(NC(=O)OC)c1C(N)=O | -1.65% | –
